# Experimental data reported in PubChem BioAssay.
# Legend:
# [1] = molecular target: Tumor necrosis factor receptor superfamily member 10B (Homo sapiens) (UniProt O14763); test: caspase-8 TRAIL sensitization, hit retest, confirmation, cell-based, NB7+caspase-8, with/without TRAIL, luminescence panel (AID 651596); conditions: NB7 neuroblastoma + caspase-8, TRAIL sensitization, luminescence viability, with TRAIL, mean of runs, at 10 µM, stronger effect = higher value
# [2] = as above; conditions: NB7 neuroblastoma + caspase-8, without TRAIL, luminescence viability, without TRAIL, mean of runs, at 10 µM
# Tumor necrosis factor receptor superfamily member 10B (Homo sapiens), sequence (O14763 whole entry, looked up): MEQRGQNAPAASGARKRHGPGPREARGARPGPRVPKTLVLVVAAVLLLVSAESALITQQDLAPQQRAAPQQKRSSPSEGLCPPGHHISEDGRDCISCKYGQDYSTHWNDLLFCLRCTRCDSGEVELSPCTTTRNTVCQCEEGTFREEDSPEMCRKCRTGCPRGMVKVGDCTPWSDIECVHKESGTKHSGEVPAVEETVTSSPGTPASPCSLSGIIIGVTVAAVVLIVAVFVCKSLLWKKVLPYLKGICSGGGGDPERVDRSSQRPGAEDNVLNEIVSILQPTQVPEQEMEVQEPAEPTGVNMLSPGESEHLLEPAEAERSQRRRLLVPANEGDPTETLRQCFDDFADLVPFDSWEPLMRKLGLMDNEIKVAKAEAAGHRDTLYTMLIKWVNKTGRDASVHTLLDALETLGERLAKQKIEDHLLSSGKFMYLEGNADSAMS
SMILES,activity [1],activity [2]
Cc1cccc(NC(=S)NC(=O)c2ccc(-c3ccccc3)cc2)n1,55.5%,55.3%
Cc1ccc2c(c1)sc(=NC(=O)c1cccs1)n2C,91.1%,90.7%
Cc1nc(NCC2CCCO2)nc2c1C(=O)CC(C)C2 (configuration not stated),33%,40.6%
N#Cc1c(NC(=O)c2ccccc2)sc2c1CCCCC2,46.5%,49.6%
Nc1c(C(=O)N2CCOCC2)sc2nc3c(cc12)CCCC3,67.5%,63.5%
COc1ccc(N(C(=O)CCl)C(C(=O)NCCc2ccccc2)c2cccs2)cc1Cl (configuration not stated),98.3%,99.1%
C[C@H](NC(=O)c1[nH]cnc1C(=O)Nc1ccc(CNC(=O)OC(C)(C)C)cc1)C(=O)OCc1ccccc1,63.1%,37.6%
Cc1ccc(/C(N)=N/OC(=O)c2ccc(Cl)cc2Cl)cc1,97%,96.7%
C/C(=N\Nc1nc2ccccc2[nH]1)c1ccccn1,51.5%,68.5%
C#CCSc1nnc(-c2ccc(OC)cc2)o1,97.1%,89.3%
O=C(Nc1nnc(SCC(=O)N2CCOCC2)s1)c1ccccc1Cl,72.6%,78.2%
CNc1nnc(-c2ccc(N(C)C)cc2)s1,73.4%,61.2%
COc1ccc(CC(N)c2csc(NC(=O)Nc3cccc(C(F)(F)F)c3)n2)cc1 (configuration not stated),39.6%,87%
CCC(C)c1ccc(NC(=O)c2cccs2)cc1 (configuration not stated),72.8%,68.1%
CCCCC[C@@H](C)N1C[C@H](COCc2ccccc2)Oc2cc(N3CC[C@H](N(C)C)C3)ccc2S1(=O)=O,12%,45.6%
COC(=O)c1ccc2nc(-c3ccc4c(c3)OCO4)cn2c1,74.5%,76%
